HCMV inh: blocks human cytomegalovirus replication; HFF cells, HCMV-luciferase reporter, 72 h; stronger effect = lower value; activity change, negative = inhibition, % at 57.5 µM; 410,000 tested, 4.5% active; AID 1259415; in the data active = activity change below about -60%; inconclusive = no clear call, values can overlap the other calls; inactive = above about -39%
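Compounds were evaluated in HFFs infected with an HCMV luciferase reporter virus (MOI 1 PFU/cell). Luciferase in lysates collected 72 h post infection served as the replication measure.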
Marburg entry inh: blocks Marburg virus binding to or entry into cells; Marburg virus pseudotyped entry inhibition, cell reporter; 300,000 tested, 1.8% active; Potency, µM (series often up to 37.8 µM), actives largely listed as inhibitors; calls by dose curve; tested in HEK293 cells
LASV entry inh: Lassa virus entry inhibition. Lassa virus pseudotype entry inhibition, cell reporter. Potency, µM (top dose mostly 37.9 µM), actives largely listed as inhibitors. 300,000 tested, 1.2% active. AID 540256; calls by dose curve; tested in HEK293 cells; also: nearly all actives have a fitted effect of over 50% in size
Vaccinia Venus: inhibitors of vaccinia virus (Venus reporter) | 330,000 tested, 0.46% active | Vaccinia virus Venus reporter expression, fluorescence | AID 720580 | Potency, µM (top dose mostly 36.5 µM), most hits filed as inhibitors; calls by dose curve; tested in A549 cells; also: nearly all actives have a fitted effect of over 30% in size
Vaccinia mCherry: inhibitors of vaccinia virus infection (mCherry reporter signal); Vaccinia virus mCherry reporter infection, fluorescence; 310,000 tested, 0.63% active; AID 720579; Potency, µM (titrated, usually from 36.5 µM), usual class: inhibitors; calls by dose curve; tested in A549 cells; also: nearly all actives have a fitted effect of over 35% in size
HCV inh: inhibitors of hepatitis C virus infection; Huh7.5.1 HCVcc-Cre infection, luciferase reporter, 44 h; Potency, µM (highest dose often 41.8 µM), usual class: inhibitors; 340,000 tested, 3.4% active; active = well fitted inhibition curve with a large enough effect; inconclusive = small, poorly fitted or top-dose-only effect, or another doubt; inactive = no such curve, though single readings can be large or run the other way
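Antiviral activity was scored by luciferase reporter output from cells infected with HCVcc-Cre (~0.5 moi) in presence of compound, 44 h infection period, cells seeded 1,000/well 4 h prior.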
Large screens that a line does not name were inactive. Sampled rows, rich in hits. Any-hit rate of the full collection: about 7.8%.

CCCCOC(=O)c1ccc(Nc2ncnc3c2cnn3-c2cccc(C)c2)cc1	none (no result: Marburg entry inh, HCV inh)
Oc1[nH]c2ccccc2c1N=Nc1ccccc1Cl	none
COC(=O)N[C@@H](c1cccc(C)c1)C(C(C)=O)C(=O)OC (some centres undefined)	none (no result: HCMV inh, LASV entry inh, Vaccinia Venus, Vaccinia mCherry, HCV inh)
COc1ccccc1-c1cc2nc(NCCc3ccc(S(N)(=O)=O)cc3)ccn2n1	none (no result: Marburg entry inh, LASV entry inh, HCV inh)
Cc1nc2c([nH]c3ccc(Br)cc32)s1	HCMV inh inconclusive, HCV inh 10µM
O=C(CSc1nc2c([nH]c3ccccc32)c(=O)n1-c1ccc(Cl)cc1)NCc1ccccc1	none (no result: Marburg entry inh, HCV inh)
CCc1ccc(NC(=O)CCn2c(=O)c3cccn3c3ccccc32)cc1	Marburg entry inh inconclusive, LASV entry inh inconclusive, HCV inh 11µM
CC(=O)O[C@H]1C(=O)[C@@]2(C)[C@H]([C@H](OC(=O)c3ccccc3)[C@]3(O)C[C@H](OC(=O)[C@H](O)C(NC(=O)c4ccccc4)c4ccccc4)C(C)=C1C3(C)C)[C@]1(OC(C)=O)CO[C@@H]1C[C@@H]2O (some centres undefined)	HCMV inh -82.6, Vaccinia mCherry inconclusive, HCV inh inconclusive (no result: Marburg entry inh, LASV entry inh)
Cn1c(O)c(C2=c3ccccc3=NC2=O)sc1=Nc1ccc(Cl)cc1	HCMV inh -67, Marburg entry inh inconclusive (no result: Vaccinia Venus, Vaccinia mCherry)
Cc1ccc(-c2nn(Cc3ccccc3)cc2C(=O)N2CCN(c3ccccn3)CC2)cc1	none (no result: Marburg entry inh, LASV entry inh, Vaccinia Venus, Vaccinia mCherry)
C/C(=N\NC(N)=S)C12CC3CC(CC(C3)C1)C2	HCMV inh -68.7, Marburg entry inh inconclusive, LASV entry inh inconclusive, Vaccinia Venus 8.91µM, Vaccinia mCherry 11.2µM, HCV inh inconclusive
COc1ccc(-c2oc3ncnc(NCCCN4CCOCC4)c3c2-c2ccc(OC)cc2)cc1	HCMV inh inconclusive, Marburg entry inh inconclusive, HCV inh 2.82µM (no result: Vaccinia Venus, Vaccinia mCherry)
N/C(=N\OC(=O)/C=C/c1ccccc1)c1ccccn1	Marburg entry inh 7.94µM
Cc1ccc(NC(=O)Cn2c(=O)c(C(F)(F)F)nc3ccccc32)c(C)c1	none (no result: Marburg entry inh, HCV inh)
CCOc1ccc(CCNC(=O)COC(=O)/C=C/c2ccccc2)cc1OCC	HCMV inh -87
N#Cc1c(-c2ccccc2)cc(-c2ccccc2)nc1SCC(O)CS(=O)(=O)Cc1ccccc1 (centres undefined)	none (no result: Marburg entry inh, HCV inh)
CCOc1ccc(Sc2cc(C(=O)NCCc3ccc(OC)c(OC)c3)c3ccccc3n2)cc1	Vaccinia Venus inconclusive, Vaccinia mCherry inconclusive (no result: Marburg entry inh, HCV inh)
COc1ccccc1NS(=O)(=O)c1cccc(NC(=O)NC2CCCCC2)c1	HCMV inh -76, Marburg entry inh inconclusive, LASV entry inh inconclusive, Vaccinia Venus inconclusive, HCV inh inconclusive
COc1ccc(NS(=O)(=O)c2ccc(C)c(C(=O)NC3CCN(Cc4ccccc4)CC3)c2)cc1	HCMV inh inconclusive, Marburg entry inh inconclusive (no result: HCV inh)
CCOc1ccc(Cn2c(O)cc(=O)[nH]c2=O)cc1	Vaccinia mCherry inconclusive
COc1ccc(OC)c(C(c2nnnn2C2CCCC2)N2CCc3ccccc3C2)c1 (centres undefined)	Marburg entry inh inconclusive, LASV entry inh inconclusive, Vaccinia Venus inconclusive, HCV inh 11µM (no result: Vaccinia mCherry)
CCN(CC)c1cc2c(cc1F)c(=O)c(S(=O)(=O)c1ccc(OC)cc1)cn2CC	HCMV inh inconclusive (no result: Marburg entry inh, HCV inh)
COc1ccccc1NS(=O)(=O)c1cccc(C(=O)NC2CCN(Cc3ccccc3)CC2)c1	Marburg entry inh inconclusive, Vaccinia mCherry inconclusive, HCV inh inconclusive (no result: HCMV inh)
CC(=O)O[C@@]12CO[C@@H]1C[C@@H](O)[C@@]1(C)C(=O)[C@H](O)C3=C(C)[C@@H](OC(=O)[C@H](O)[C@@H](NC(=O)c4ccccc4)c4ccccc4)C[C@@](O)([C@@H](OC(=O)c4ccccc4)C12)C3(C)C (some centres undefined)	HCMV inh inconclusive, Vaccinia mCherry inconclusive, HCV inh 0.316µM (no result: Marburg entry inh, LASV entry inh)
Cc1ccc2cc(C#N)c(N3CCCN(C(=S)NCCCN(C)C)CC3)nc2c1	Marburg entry inh 7.1µM, LASV entry inh inconclusive, Vaccinia Venus inconclusive, HCV inh 10µM
Cc1ccc(C(=O)N/C(=C\c2ccc(-c3ccc(Cl)cc3)o2)C(=O)NCCCN(C)C)cc1	HCMV inh -71.6, Marburg entry inh 6.31µM, LASV entry inh inconclusive, Vaccinia Venus 12.6µM, Vaccinia mCherry inconclusive, HCV inh inconclusive
O=c1oc2ccccc2c(N2CCCC2)c1CN1CCCC1	none
CC(=O)c1c(C)[nH]c(C(=O)OCc2cccc(Cl)c2)c1C	Marburg entry inh inconclusive, LASV entry inh inconclusive, Vaccinia mCherry inconclusive, HCV inh 11µM
O=C(NC1CC(=O)N(c2cccc(F)c2)C1)C(c1ccccc1)c1ccccc1 (centres undefined)	HCMV inh inconclusive (no result: Marburg entry inh, HCV inh)
CCOCCn1ccc2c(OCC(=O)Nc3ccc(C(N)=O)cc3)cccc2c1=O	none (no result: Marburg entry inh, HCV inh)
CCCCNc1cc(C)nc(NCc2ccccc2)n1	Marburg entry inh 11µM, LASV entry inh 11µM, Vaccinia Venus inconclusive, HCV inh inconclusive (no result: HCMV inh)
COc1cccc(-c2cc3c(Nc4cccnc4)nccc3n2C)c1	none (no result: Marburg entry inh, LASV entry inh, Vaccinia Venus, Vaccinia mCherry, HCV inh)
COc1ccc(CCNc2ncnc3c2cnn3-c2ccc(C)c(Cl)c2)cc1	none (no result: Marburg entry inh, HCV inh)
